Test results: PubChem BioAssay AID588549 (Broad Institute, 2011)
In all, about 360,000 compounds went through this assay and about 780 (0.22%) were called active. Cut-off read from the data, not from the text of the source: active = inhibition above about 8.5% (passing the limit was not always enough); inconclusive = no clear call, values can overlap the other calls. For the sample, actives were picked, then their nearest neighbours and some compounds at random.

System: Mycobacterium tuberculosis FadD28 fatty-acid-AMP ligase
Assay: inhibitors of FadD28 bisubstrate probe binding, primary screen, biochemical, fluorescence polarization, single point (AID 588549)
Details: at 12.5 µM, hits give high values

| Structure (SMILES) | inhibition |
| --- | --- |
| CCCCN=C1N/C(=C\c2ccco2)C(=O)N1c1ccccc1 | -0.549% (inactive) |
| Cc1ccc(CNC(=O)CCNS(=O)(=O)c2cccc3nonc23)cc1 | 0.736% (inactive) |
| COc1ccc(SCc2noc(C(=O)NCC3CCCO3)c2C(=O)O)cc1 (stereo not drawn) | 0.0895% (inactive) |
| COc1cc(C(O)c2nc(-c3cnn(C)c3)cs2)ccc1F (stereo not drawn) | -2.58% (inactive) |
| Cc1ccc(N2CCN(S(=O)(=O)c3ccc(F)cc3)CC2)c(C)c1 | -3.77% (inactive) |
| CC(C(=O)Nc1ccc(F)c(F)c1F)N1CCCCCC1 (stereo not drawn) | -6.4% (inactive) |
| NNC(=O)COc1ccc(C2SCCS2)cc1 | -1.11% (inactive) |
| O=S(=O)(NCC1OCCc2ccccc21)c1ccccc1 (stereo not drawn) | -0.133% (inactive) |
| C/C(=N\Nc1cccc(C(=O)O)c1)c1ccc2c(c1)Nc1ccccc1S2 | 13.8% (active) |
| CCNC(=O)NC(=O)C(C)OC(=O)C1CCN(S(=O)(=O)c2ccccc2F)CC1 (stereo not drawn) | -0.363% (inactive) |
| Cc1noc(C)c1-c1ccc(C(=O)NCc2ccncc2)c2occc12 | -2.15% (inactive) |
| CC(C)(O)C#Cc1ccc(CNC[C@H]2O[C@@H](n3cnc4c(=O)[nH]c(N)nc43)[C@H](O)[C@@H]2O)s1 | -0.925% (inactive) |
| C=CCN(CC=C)CCOc1ccccc1[N+](=O)[O-] | 0.271% (inactive) |
| CCOc1c(Br)cc(/C=C2\C(=O)N(CCC#N)N=C2C)cc1OC | -4.34% (inactive) |
| CC1(C)CC(=O)C=C(NCc2ccncc2)C1 | 1.4% (inactive) |
| Cc1cc(OCC(=O)N2CCN(c3ncccn3)CC2)ccc1Cl | -3.44% (inactive) |
| COc1ccc(Cl)cc1NC(=O)CN(C)C(=O)c1cn(-c2ccccc2)nc1-c1cccs1 | -1.26% (inactive) |
| O=C(Nc1cccc(-c2cccc(Cl)c2)c1)C1CCN(C2CCC2)CC1 | -25.6% (inactive) |
| CC(=O)Nc1ccc(S(=O)(=O)NCCC(=O)N2CCN(c3ccccc3Cl)CC2)cc1 | -0.39% (inactive) |
| COc1cc(C(=S)NCc2ccccc2)cc(Br)c1O | 11% (active) |
| CC1CCCC(C)N1C(=O)COC(=O)COc1ccccc1C#N (stereo not drawn) | -1.75% (inactive) |
| CN(C(=O)CN1C(=O)CCSc2ccc(S(=O)(=O)N3CCCC3)cc21)c1ccccc1 | -0.827% (inactive) |

| Structure (SMILES) | inhibition |
| --- | --- |
| Cc1ccc(S(=O)(=O)N2C[C@H]3C(=O)C[C@@H](c4cccc5ccccc45)N(S(=O)(=O)c4ccc(C)cc4)[C@H]3C[C@H]2c2ccc(Cl)cc2)cc1 | -2.51% (inactive) |
| N#CCN(C(=O)COC(=O)C1CC2CCCC(C1)C2=O)c1ccccc1 (stereo not drawn) | 0.44% (inactive) |
| CC(Nc1ccccc1)c1cccnc1 (stereo not drawn) | -4.94% (inactive) |
| COC(=O)c1ccc(CNC(=O)c2ccc(S(=O)(=O)N3CCCCCC3)cc2)cc1 | 1.15% (inactive) |
| Cc1nnc(Nc2ccccc2F)s1 | -1.11% (inactive) |
| COCCCNC(NC(=O)c1ccc(OC)cc1)C(Cl)(Cl)Cl (stereo not drawn) | -3.52% (inactive) |
| Nc1cc(C(=O)N2CCN(c3ccccc3Cl)CC2)ccc1N1CC2CC(C1)c1cccc(=O)n1C2 (stereo not drawn) | 0.263% (inactive) |
| CCN(CC)S(=O)(=O)c1ccc(N2CC(C(=O)NCc3cccnc3)CC2=O)cc1 (stereo not drawn) | -2.96% (inactive) |
| CN(CC#CCC(c1ccccc1)c1ccccc1)C(C)(C)C | -4.42% (inactive) |
| C=CC(=O)OCCOCCOCCOCCOC(=O)C=C | -2.6% (inactive) |
| COc1cccc(C(=O)N/N=C(\C)c2cccc(NC(=O)c3ccc(F)cc3)c2)c1OC | -4.93% (inactive) |
| CC1CCN(C(=O)c2cc3nc(C4CC4)cc(C(F)(F)F)n3n2)CC1 | -2.25% (inactive) |
| COc1cccc2c(C)c(C(=O)O)[nH]c12 | 15.1% (active) |
| CCS(=O)(=O)Nc1ccc(C2=NN(S(=O)(=O)c3ccc(F)cc3)C(c3ccco3)C2)cc1 (stereo not drawn) | -3.77% (inactive) |
| COCCNC(=O)CN(Cc1ccco1)C(=O)CCC(=O)Nc1nccs1 | -3.92% (inactive) |
| O=C1Nc2cc(Cl)c(Cl)cc2N(O)N1c1cc(Cl)cc(Cl)c1 | -1.95% (inactive) |
| COc1cc(OC)cc(C(=O)NC2CCN(C(=O)N3c4ccccc4Sc4ccccc43)CC2)c1 | -5.05% (inactive) |
| O=C(COC(=O)c1cccc(Cl)c1)NC(=O)NCc1ccccc1 | -1.95% (inactive) |
| COC(=O)C1(C)CC1(c1ccccc1)c1ccccc1 (stereo not drawn) | -0.161% (inactive) |
| Cc1ccc(S(=O)(=O)N(C)C)cc1NC(=O)COC(=O)c1c(C)noc1C | -3.04% (inactive) |
| C=CCSc1ccc(S(=O)(=O)N2CCN(C)CC2)cn1 | -0.339% (inactive) |
| COc1ccc(Br)cc1/C=N/Nc1ccc(S(=O)(=O)Nc2ccccc2C(=O)O)cc1[N+](=O)[O-] | -1.21% (inactive) |

| Structure (SMILES) | inhibition |
| --- | --- |
| COc1c(O)cc2oc(-c3ccc(O)c(O)c3)cc(=O)c2c1O | 13.9% (active) |
| CC[C@]1(C(=O)OC)[C@H]2C(=O)N(Cc3ccccc3)C(=O)[C@H]2[C@H]2CN=C(SCc3ccc(C#N)cc3)N21 | -7.96% (inactive) |
| CCN1CC(CN(C)Cc2nc(-c3ccc(Cl)cc3)no2)CC1=O (stereo not drawn) | -0.366% (inactive) |
| Cc1nc(NC(=O)CN(C)S(=O)(=O)c2ccc(Cl)cc2)sc1C | 0.291% (inactive) |
| COc1ccc(C(=O)NCc2ccc(Cl)cc2)cc1S(=O)(=O)N1CCCC1 | 39.8% (active) |
| Cc1cc(C)c(C#N)c(SCC(=O)N(CC(C)C)C2CCS(=O)(=O)C2)n1 (stereo not drawn) | -3.78% (inactive) |
| COc1cc2c(C(=O)O)c(C)n(C)c2c2ccccc12 | 2.25% (inactive) |
| COCCN(CCOC)c1nc(N)c2c(N)nc3c(c2c1C#N)CC(=O)N3Cc1ccc(Cl)cc1 | 39.6% (active) |
| Cc1cccc(C)c1NC(=O)CS(=O)CC(=O)N1CCN(c2ccccc2)CC1 (stereo not drawn) | 0.692% (inactive) |
| CC(C(=O)N1CCOCC1)N1c2cccc3cccc(c23)S1(=O)=O (stereo not drawn) | -1.36% (inactive) |
| COC(=O)[C@H](C(C)C)n1c(C)c(C(C)=O)c(C(C)=O)c1C | -1.13% (inactive) |
| O=C(Nc1cc(=O)[nH]c2ncnn12)c1ccccc1Cl | 0.264% (inactive) |
| Cc1c(C(=O)CN2CCOCC2)[nH]c2ccccc12 | -2.15% (inactive) |
| CCN(CC(=O)NCc1cccs1)C(=O)c1cccc(S(=O)(=O)Nc2ccccc2OC)c1 | -3.38% (inactive) |
| O=C(O)c1ccc(N/N=C/c2cn(-c3ccccc3)nc2-c2cccs2)cc1 | 23.7% (active) |
| CCN(CC)C(=O)C1=C(C)N(Cc2ccc(F)cc2)C(=O)C(CC(=O)NC2CCCC2)C1 (stereo not drawn) | -3.83% (inactive) |
| COc1ccc(C(=O)c2c(C)c(CCC#N)n3ccccc23)c(OC)c1 | -2.38% (inactive) |
| COc1ccc(C(=O)NCC2CCCO2)cc1S(=O)(=O)NCc1ccc(Cl)cc1 (stereo not drawn) | -1.14% (inactive) |
| OC1CN=C2Sc3ccccc3N2C1 (stereo not drawn) | -1.93% (inactive) |
| CCc1nc2c(OCCOc3ccccc3)cccn2c1N(C)C(=O)c1cccs1 | -4.76% (inactive) |
| COC(=O)c1cc(Oc2ccc(S(=O)(=O)N3CCOCC3)cc2[N+](=O)[O-])cc(C(=O)OC)c1 | 0.28% (inactive) |
| Cc1ccc(/C([O-])=C(/C(=S)NCc2ccco2)[n+]2ccccc2)cc1[N+](=O)[O-] | 1.32% (inactive) |

| Structure (SMILES) | inhibition |
| --- | --- |
| CCC(C)C(CO)NC(=O)/C=C/[C@H]1O[C@@H](n2cnc3c(NC(=O)c4ccccc4)ncnc32)[C@H](O)[C@@H]1O (stereo partly drawn) | -0.392% (inactive) |
| CC(=O)N1CCN(S(=O)(=O)c2ccc(C)c([N+](=O)[O-])c2)C1C(C)C (stereo not drawn) | -3.8% (inactive) |
| CC(C)CC(N=C1NC(C)(C)Cc2ccccc21)C(=O)O (stereo not drawn) | -3.18% (inactive) |
| O=C1c2ccccc2C2=Nc3ccccc3SC(c3ccccc3F)C12 (stereo not drawn) | -4.89% (inactive) |
| C=CCn1c(SCc2cc(C(=O)OC)c(C)o2)nnc1-c1ccncc1 | -3.43% (inactive) |
| COc1cc(CNCc2ccc(OC)c3ccccc23)cc(OC)c1OC | -0.377% (inactive) |
| CC1CCCCC1NC(=O)c1cc(=O)[nH]c2ccccc12 (stereo not drawn) | -0.133% (inactive) |
| CCn1nnc2cc(C(=O)Nc3ccc(C(=O)OC(C)C)cc3)ccc21 | -3.75% (inactive) |
| O=c1c(F)cn(C2CCCO2)c(=O)n1Cc1ccccc1Cl (stereo not drawn) | -2.45% (inactive) |
| COc1ccc(NC(=O)CN(C)C(=O)c2cccc(S(=O)(=O)N3CCN(c4ccccc4)CC3)c2)cc1 | -1.23% (inactive) |
| CCC(C)(C)c1ccc(Oc2ccc(NC(=O)COC(=O)C3=COCCO3)cc2)cc1 | -2.88% (inactive) |
| c1ccc(CCN2CN=C(Nc3nc4ccccc4o3)NC2)cc1 | -1.13% (inactive) |
| COc1cccc(C(=O)Oc2cc(C)[nH]c(=O)c2[N+](=O)[O-])c1 | -0.419% (inactive) |
| COCCCn1c(-c2cccs2)nc2nc3ccccc3nc21 | -0.0615% (inactive) |
| CCc1ccc(-c2cc(C)no2)cc1S(=O)(=O)NCCc1ccc(S(N)(=O)=O)cc1 | -1.2% (inactive) |
| N[C@@H](Cc1ccccc1)C(=O)N1CCC(C(=O)NCC(=O)Nc2ccc(F)cc2)CC1 | 0.565% (inactive) |
| O=C(NCCc1ccco1)c1ccc(OCc2cn3ccccc3n2)cc1 | -3.83% (inactive) |
| Cc1ccc(C(O)P(=O)(OC(C)C)c2ccc(N(C)C)cc2)cc1 (stereo not drawn) | 0.612% (inactive) |
| Cc1ccc(-c2csc(NCCc3nc4cc(Cl)c(Cl)cc4n3CCOCCO)n2)cc1 | -0.743% (inactive) |
| CCCC(=O)Nc1ccc2c(c1)nc1n2CCSC1 | -0.77% (inactive) |
| CS/C(=C\[N+](=O)[O-])Nc1ccc(C)cc1 | 2.23% (inactive) |
| CC1=CC2=NC(=O)CC(C)(C(=O)N(CC(=O)NC(C)(C)C)Cc3ccccc3)N2C=C1 (stereo not drawn) | 0.336% (inactive) |
